Source: PubChem BioAssay AID602400 (Sanford-Burnham Center for Chemical Genomics, 2012)
A number with no mark means an inactive call. The source made the active and inactive calls. The rule behind the calls is not given here.

test: off-target activity on Bfl-1 – biochemical, set 4, counter-screen for UBC13 polyubiquitination inhibitor project, SAR follow-up (AID 602400); conditions: Bfl-1 counterscreen for UBC13 inhibitors

| SMILES | IC50 |
| --- | --- |
| Cc1cccc(NC(=O)C2CCN(c3ncnc4c3nc3n4CCCCC3)CC2)c1C | > 100 µM |
| O=C(Nc1cc(F)ccc1F)C1CCN(c2ncnc3c2nc2n3CCCCC2)CC1 | > 100 µM |
| O=C(NCc1cccc(Cl)c1)C1CCN(c2ncnc3c2nc2n3CCCCC2)CC1 | > 100 µM |
| Cc1cc(Cl)ccc1NC(=O)C1CCN(c2ncnc3c2nc2n3CCCCC2)CC1 | > 100 µM |
| Cc1ccc(NC(=O)C2CCN(c3ncnc4c3nc3n4CCCCC3)CC2)cc1Cl | > 100 µM |
| Cc1cc(C)cc(NC(=O)C2CCN(c3ncnc4c3nc3n4CCCCC3)CC2)c1 | 72.9 µM (active) |
| Cc1ccc(NC(=O)C2CCCN(c3ncnc4c3nc3n4CCCCC3)C2)cc1F (stereo not drawn) | > 100 µM |
| Cc1ccc(NC(=O)C2CCN(c3ncnc4c3nc3n4CCCCC3)CC2)cc1Br | > 100 µM |
| O=C(NCC1CCN(Cc2ccccc2Cl)CC1)C1CCCN(c2ncnc3c2nc2n3CCCCC2)C1 (stereo not drawn) | > 100 µM |
| Cc1cccc(NC(=O)C2CCCN(c3ncnc4c3nc3n4CCCCC3)C2)c1 (stereo not drawn) | > 100 µM |
| Cc1ccc(C)c(N2CCN(CCCNC(=O)C3CCCN(c4ncnc5c4nc4n5CCCCC4)C3)CC2)c1 (stereo not drawn) | > 100 µM |
| O=C(NCCCN1CCCCC1)C1CCN(c2ncnc3c2nc2n3CCCCC2)CC1 | > 100 µM |
| O=C(NCC1CCN(Cc2ccccc2Cl)CC1)C1CCCN(c2ncnc3c2nc2n3CCCC2)C1 (stereo not drawn) | > 100 µM |
